Drawing on PubChem BioAssay (NCATS), this text covers Potency for 40 molecules.

Results filed as inconclusive are left out. A call without a number means that no potency is given here. Calls of active or inactive are those of the source. Calls follow the shape of the dose curve; as a rule, active = well fitted inhibition curve with a large enough effect; inconclusive = small, poorly fitted or top-dose-only effect; inactive = no such curve, though single readings can be large or run the other way.
Potency is read from the fitted curve at half-maximal effect.

A short description of the experiment: qHTS for Inhibitors of the Aldehyde Dehydrogenase Family (ALDH1A2, ALDH1A3, ALDH2, ALDH3A1) (AID 2061307). Also: nearly all actives have a fitted effect of over 50% in size. As to Potency: test system not described further here. The conditions noted are these: ALDH inhibition qHTS; series mostly up to 50.3 µM.
`COc1ccc(-n2ncc3c2CCCC3NC(=O)c2ccc(F)c(F)c2)cc1` (stereo not given): the Potency entry was “inactive”.

Consider `Cc1cn(-c2cc(NC(=O)c3ccc(C)c(N)c3)cc(C(F)(F)F)c2)cn1`, for which the Potency result is “inactive”.

`COc1ccc(-n2cc(-c3ccc4c(c3)OCO4)n(CC(=O)Nc3cccc(C)c3)c2=O)cc1`: the Potency result was “inactive”.

Take `COc1ccc(C(N)=O)cc1NC(=O)c1ccn(-c2ccc(F)cc2)n1`: the Potency entry is “inactive”.

Regarding `O=C(O)Cc1ccc(S(=O)(=O)N2CCCC2)s1`, the Potency is 11.3 µM (active).

Consider `Nc1nc(NCc2ccccc2)c2ccccc2n1`, for which the Potency was 10 µM (active).

Regarding `Cc1cc(NC(=O)c2cscn2)ccc1C(=O)O`, the Potency entry was “inactive”.

As for `O=C(Nc1nnc(Cc2ccccc2)s1)c1ccc(F)c(F)c1`, the Potency result is “inactive”.

For the molecule `O=C(NCCN1CCN(c2cccc(Cl)c2)CC1)Nc1ccccc1C(F)(F)F`, the Potency result is “inactive”.

Take `Cc1csc2c1c(=O)n(O)c(=O)n2Cc1ccccc1`: the Potency result was “inactive”.

Turning to `COc1ccc([N+](=O)[O-])c(S(=O)(=O)c2ccc(C)cc2)n1`, the Potency is 2.25 µM (active).

`O=C(NCc1ccccc1Cl)c1ccc(-c2nn[nH]n2)cc1`: the Potency entry was “inactive”.

As for `O=C(Nc1ccccc1C(=O)Nc1cccc(C(F)(F)F)c1)c1ccc(Cl)cc1`, the Potency entry is “inactive”.

On to `O=C1CC(c2c(F)cccc2F)c2sc(N3CCOCC3)nc2N1` (stereo not given), for which the Potency is 11.3 µM (active).

As to `Cc1noc(C)c1-c1cncc(C(=O)NCc2cccnc2)c1`, the Potency entry was “inactive”.

In the case of `Cn1c(C(=O)O)cnc1-n1cc(Cc2ccc(S(N)(=O)=O)cc2)c(-c2ccccc2)n1`, the Potency entry was “inactive”.

`Cc1ccc(-c2cc(C(=O)O)c3cccc(C)c3n2)cc1`: the Potency is 7.12 µM (active).

As to `COc1ccc(OC)c(NC(=O)c2cccc(Nc3ncccn3)c2)c1`, the Potency result is “inactive”.

Turning to `Nc1nc2c(s1)C(c1ccc(F)cc1Cl)CC(=O)N2` (stereo not given), the Potency is 4 µM (active).

Turning to `O=C(CSc1nnc(-c2ccncc2)o1)Nc1ccc2c(c1)OCCO2`, the Potency entry is “inactive”.

With `O=C(Nc1ccc(C(=O)N2CCCC2)cc1)c1ccccc1F`, the Potency was 10.7 µM (active).

Turning to `Cc1ccc(N(C)S(=O)(=O)c2ccc(-c3cnc(C4CC4)o3)cc2)cc1`, the Potency result was “inactive”.

For the molecule `CCc1cccc(C)c1Nc1c(-c2ccc(N(C)C)cc2)nc2ncccn12`, the Potency result was “inactive”.

Regarding `N#Cc1cccc(-c2ccc3nc(-c4ccccc4)cn3c2)c1`, the Potency entry is “inactive”.

Take `CCOc1ccc(-c2nc3scc(-c4ccc(OC)cc4)c3c(=O)[nH]2)cc1OC`: the Potency entry is “inactive”.

Regarding `NCC(=O)Nc1cccc(-c2nn3c(=O)cc(N4CCNCC4)nc3s2)c1`, the Potency entry was “inactive”.

For the molecule `O=C(Nc1cccnc1)c1nccs1`, the Potency result was “inactive”.

On to `COC(=O)c1ccc(S(=O)(=O)N2CCC(c3nc4ccccc4s3)CC2)cc1`, for which the Potency result was “inactive”.

As to `N#Cc1ccc(NC(=O)Cc2csc3nc(-c4ccccc4)cn23)cc1`, the Potency is 18.2 µM (active).

Take `Cc1ccccc1C(=O)n1ccc2cc(-c3cccc(NC(=O)Cc4ccccc4)n3)cnc21`: the Potency entry is “inactive”.

Consider `Fc1ccc(Cn2cnc3ccccc32)cc1F`, for which the Potency is 12.7 µM (active).

As to `NC(=O)c1ccc(NC(=O)c2cnn(-c3ccccc3)n2)cc1`, the Potency result was “inactive”.

Take `O=C(Nc1nnc(-c2ccccn2)o1)c1ccc(Cl)cc1Cl`: the Potency is 12.7 µM (active).

In the case of `[2H]C([2H])([2H])N1CCC(N(CCc2ccccc2)Cc2ccccc2)CC1`, the Potency entry was “inactive”.

Consider `COc1ccccc1CNc1ccc(N2CCCCC2)cc1`, for which the Potency is 2.52 µM (active).

Regarding `Cc1c2c(=O)n(-c3ccccc3)[nH]c2cc(=O)n1CCN1CCOCC1`, the Potency result was “inactive”.

Consider `CN(C)CC(=O)NC1CCCc2c1cnn2-c1ccc(OCCOCCOCCNC(=O)OC(C)(C)C)cc1` (stereo not given), for which the Potency result is “inactive”.

`CC(C)(C)c1ccccc1-n1c(CN2CCN(C(=O)c3ccco3)CC2)nc2ccccc2c1=O`: the Potency result was “inactive”.

For `COc1ccc2nc(-c3cnn(Cc4ccccc4)c3)sc2c1`, the Potency entry was “inactive”.

Regarding `COC(=O)CNCc1c(O)ccc2ccccc12`, the Potency was 6.34 µM (active).
